What all share (assay): PBM; 200 nM protein, PBS
What all share (conditions): dsDNA, one strand shown

Assay [1] deals with HOXC9 (Homo sapiens, UniProt P31274 178-260, K195R).
For assay [2], the target named is HOXC9 (Homo sapiens, UniProt P31274 178-260).
For assay [3], the target named is HOXC9 (Homo sapiens, UniProt P31274 178-260, R193K).
For assay [4], the target named is HOXC9 (Homo sapiens, UniProt P31274 178-260, R222W).
Assay [5] concerns the target HOXA7 (Homo sapiens, UniProt P31268 116-202).
Assay [6] concerns the target HOXC10 (Homo sapiens, UniProt Q9NYD6 254-340).
The target in assay [7] is HOXA2 (Homo sapiens, UniProt O43364 129-215, R185T).
Chain of HOXA2 (Homo sapiens, UniProt O43364 129-215, R185T) (O43364 129-215 R185T): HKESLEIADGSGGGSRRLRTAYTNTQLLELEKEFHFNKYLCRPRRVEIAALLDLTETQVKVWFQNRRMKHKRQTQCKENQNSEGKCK
For assay [8], the target named is HOXA2 (Homo sapiens, UniProt O43364 129-215, R185K).
Chain of HOXA2 (Homo sapiens, UniProt O43364 129-215, R185K) (O43364 129-215 R185K): as the sequence (O43364 129-215 R185T) above, with T57K counted along it
Assay [9] deals with HOXC10 (Homo sapiens, UniProt Q9NYD6 254-340, K271E).
Chain of HOXC10 (Homo sapiens, UniProt Q9NYD6 254-340, K271E) (Q9NYD6 254-340 K271E): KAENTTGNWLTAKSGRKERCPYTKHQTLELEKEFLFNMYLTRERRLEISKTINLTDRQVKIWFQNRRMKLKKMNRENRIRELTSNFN
Assay [10] deals with HOXA2 (Homo sapiens, UniProt O43364 129-215, Y150S).
Chain of HOXA2 (Homo sapiens, UniProt O43364 129-215, Y150S) (O43364 129-215 Y150S): as the sequence (O43364 129-215 R185T) above, with Y22S, T57R counted along it
In assay [11] the target is HOXA7 (Homo sapiens, UniProt P31268 116-202, W177C).
Chain of HOXA7 (Homo sapiens, UniProt P31268 116-202, W177C) (P31268 116-202 W177C): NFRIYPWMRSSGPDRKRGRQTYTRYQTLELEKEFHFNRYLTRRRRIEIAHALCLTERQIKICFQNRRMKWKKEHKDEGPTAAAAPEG
Assay [12] concerns the target HOXA2 (Homo sapiens, UniProt O43364 129-215).
Assay [13] concerns the target T1, VENTX (Homo sapiens, UniProt O95231 78-163).
T1 sequence: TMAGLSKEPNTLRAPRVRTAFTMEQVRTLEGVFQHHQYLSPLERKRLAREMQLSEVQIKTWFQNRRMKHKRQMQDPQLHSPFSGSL

Assay [14] deals with HOXB6 (Homo sapiens, UniProt P17509 132-218, K202E).
Chain of HOXB6 (Homo sapiens, UniProt P17509 132-218, K202E) (P17509 132-218 K202E): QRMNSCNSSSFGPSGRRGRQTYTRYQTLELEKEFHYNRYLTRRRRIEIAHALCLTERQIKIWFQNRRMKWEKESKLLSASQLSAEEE
Assay [15] addresses HOXB6 (Homo sapiens, UniProt P17509 132-218).
The target in assay [16] is T2, VENTX (Homo sapiens, UniProt O95231 78-163, Y115F).
T2 sequence: T1 sequence with Y38F

Assay [17] deals with ALX1 (Homo sapiens, UniProt Q15699 118-204, L144V).
Chain of ALX1 (Homo sapiens, UniProt Q15699 118-204, L144V) (Q15699 118-204 L144V): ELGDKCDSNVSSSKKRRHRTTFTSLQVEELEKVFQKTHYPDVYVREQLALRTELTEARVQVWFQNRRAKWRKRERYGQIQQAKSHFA
The target in assay [18] is ALX1 (Homo sapiens, UniProt Q15699 118-204, L144R).
Chain of ALX1 (Homo sapiens, UniProt Q15699 118-204, L144R) (Q15699 118-204 L144R): as the sequence (Q15699 118-204 L144V) above, with V27R counted along it
Assay [19] concerns the target ALX1 (Homo sapiens, UniProt Q15699 118-204).

Positions count from the first letter of the chain named.

Chain of HOXC10 (Homo sapiens, UniProt Q9NYD6 254-340) (Q9NYD6 254-340): as the sequence (Q9NYD6 254-340 K271E) above, with E18K counted along it
Chain of HOXC9 (Homo sapiens, UniProt P31274 178-260, R222W) (P31274 178-260 R222W): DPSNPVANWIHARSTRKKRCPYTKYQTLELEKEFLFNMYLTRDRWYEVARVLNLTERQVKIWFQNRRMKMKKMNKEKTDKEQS
Chain of HOXA7 (Homo sapiens, UniProt P31268 116-202) (P31268 116-202): as the sequence (P31268 116-202 W177C) above, with C62W counted along it
Chain of HOXC9 (Homo sapiens, UniProt P31274 178-260, R193K) (P31274 178-260 R193K): as the sequence (P31274 178-260 R222W) above, with R16K, W45R counted along it
Chain of HOXC9 (Homo sapiens, UniProt P31274 178-260, K195R) (P31274 178-260 K195R): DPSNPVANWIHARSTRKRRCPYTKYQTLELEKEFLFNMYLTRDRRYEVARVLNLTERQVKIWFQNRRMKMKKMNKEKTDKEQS
Chain of HOXC9 (Homo sapiens, UniProt P31274 178-260) (P31274 178-260): as the sequence (P31274 178-260 R222W) above, with W45R counted along it
Chain of ALX1 (Homo sapiens, UniProt Q15699 118-204) (Q15699 118-204): as the sequence (Q15699 118-204 L144V) above, with V27L counted along it
Chain of HOXA2 (Homo sapiens, UniProt O43364 129-215) (O43364 129-215): as the sequence (O43364 129-215 R185T) above, with T57R counted along it
Chain of HOXB6 (Homo sapiens, UniProt P17509 132-218) (P17509 132-218): as the sequence (P17509 132-218 K202E) above, with E71K counted along it

Take CTCACCAG: the binding signal with HOXC9 [1] was 9.79 upbm affinity estimate (log intensity, higher = more binding, comparable within an allelic series); with HOXC9 [2], 9.75 upbm affinity estimate (log intensity, higher = more binding, comparable within an allelic series); with HOXC9 [3], 9.75 upbm affinity estimate (log intensity, higher = more binding, comparable within an allelic series); in the assay with HOXC9 [4], 9.9 upbm affinity estimate (log intensity, higher = more binding, comparable within an allelic series).

As to CACCGGTC, the binding signal with HOXA7 [5] is 8.56 upbm affinity estimate (log intensity, higher = more binding, comparable within an allelic series); with HOXC10 [6], 10 upbm affinity estimate (log intensity, higher = more binding, comparable within an allelic series); with HOXA2 [7] it was 7.38 upbm affinity estimate (log intensity, higher = more binding, comparable within an allelic series); with HOXA2 [8], 10.4 upbm affinity estimate (log intensity, higher = more binding, comparable within an allelic series); in the assay with HOXC10 [9], 9.92 upbm affinity estimate (log intensity, higher = more binding, comparable within an allelic series); in the assay with HOXA2 [10] it was 10.3 upbm affinity estimate (log intensity, higher = more binding, comparable within an allelic series). Also, the binding signal was 8.34 upbm affinity estimate (log intensity, higher = more binding, comparable within an allelic series) in the assay with HOXA7 [11] and 7.28 upbm affinity estimate (log intensity, higher = more binding, comparable within an allelic series) with HOXA2 [12].

CATTTACG: the binding signal in the assay with VENTX [13] was 10.4 upbm affinity estimate (log intensity, higher = more binding, comparable within an allelic series).

Take ATCACCAT: in the assay with VENTX [13], the binding signal is 10.3 upbm affinity estimate (log intensity, higher = more binding, comparable within an allelic series).

Take CCTAGACG: the binding signal in the assay with HOXC9 [1] was 9.79 upbm affinity estimate (log intensity, higher = more binding, comparable within an allelic series); in the assay with HOXC9 [2] it was 9.86 upbm affinity estimate (log intensity, higher = more binding, comparable within an allelic series); with HOXC9 [3], 9.81 upbm affinity estimate (log intensity, higher = more binding, comparable within an allelic series); with HOXC9 [4] it was 9.82 upbm affinity estimate (log intensity, higher = more binding, comparable within an allelic series).

Take CCCCAGGG: the binding signal with HOXC9 [1] was 9.62 upbm affinity estimate (log intensity, higher = more binding, comparable within an allelic series); with HOXC9 [2] it was 9.8 upbm affinity estimate (log intensity, higher = more binding, comparable within an allelic series); in the assay with HOXC9 [3] it was 9.59 upbm affinity estimate (log intensity, higher = more binding, comparable within an allelic series); with HOXC9 [4], 9.62 upbm affinity estimate (log intensity, higher = more binding, comparable within an allelic series).

As for AATAACCG, the binding signal with VENTX [13] is 10.1 upbm affinity estimate (log intensity, higher = more binding, comparable within an allelic series).

In the case of GAGTCCGC, the binding signal in the assay with HOXA7 [5] is 8.56 upbm affinity estimate (log intensity, higher = more binding, comparable within an allelic series); with HOXC10 [6] it was 10.1 upbm affinity estimate (log intensity, higher = more binding, comparable within an allelic series); in the assay with HOXB6 [14], 9.05 upbm affinity estimate (log intensity, higher = more binding, comparable within an allelic series); in the assay with HOXC10 [9], 10.1 upbm affinity estimate (log intensity, higher = more binding, comparable within an allelic series); with HOXA7 [11], 8.39 upbm affinity estimate (log intensity, higher = more binding, comparable within an allelic series); with HOXB6 [15] it was 8.98 upbm affinity estimate (log intensity, higher = more binding, comparable within an allelic series).

In the case of GATTGAGC, in the assay with VENTX [13], the binding signal is 9.7 upbm affinity estimate (log intensity, higher = more binding, comparable within an allelic series).

For GGGCCCCC, the binding signal is 9.38 upbm affinity estimate (log intensity, higher = more binding, comparable within an allelic series) with HOXC9 [1]; 9.62 upbm affinity estimate (log intensity, higher = more binding, comparable within an allelic series) with HOXC9 [2]; 9.51 upbm affinity estimate (log intensity, higher = more binding, comparable within an allelic series) with HOXC9 [3]; 9.4 upbm affinity estimate (log intensity, higher = more binding, comparable within an allelic series) in the assay with HOXC9 [4].

On to ATTTAGTC, for which the binding signal in the assay with VENTX [13] is 10.2 upbm affinity estimate (log intensity, higher = more binding, comparable within an allelic series).

In the case of GGGCACGA, the binding signal with HOXC9 [1] is 9.75 upbm affinity estimate (log intensity, higher = more binding, comparable within an allelic series); with HOXC9 [2] it was 9.85 upbm affinity estimate (log intensity, higher = more binding, comparable within an allelic series); with HOXC9 [3] it was 9.76 upbm affinity estimate (log intensity, higher = more binding, comparable within an allelic series); with HOXC9 [4] it was 9.89 upbm affinity estimate (log intensity, higher = more binding, comparable within an allelic series).

For TATGAATA, the binding signal in the assay with VENTX [13] is 10.3 upbm affinity estimate (log intensity, higher = more binding, comparable within an allelic series).

Consider AGGGACCC, for which the binding signal is 9.58 upbm affinity estimate (log intensity, higher = more binding, comparable within an allelic series) with HOXC9 [1]; 9.44 upbm affinity estimate (log intensity, higher = more binding, comparable within an allelic series) with HOXC9 [2]; 9.63 upbm affinity estimate (log intensity, higher = more binding, comparable within an allelic series) with HOXC9 [3]; 9.54 upbm affinity estimate (log intensity, higher = more binding, comparable within an allelic series) with HOXC9 [4].

Take CGATAACC: the binding signal with VENTX [13] is 9.81 upbm affinity estimate (log intensity, higher = more binding, comparable within an allelic series).

Consider CACGTTTA, for which the binding signal with VENTX [13] was 10.1 upbm affinity estimate (log intensity, higher = more binding, comparable within an allelic series).

With CGTGATCA, the binding signal is 9.86 upbm affinity estimate (log intensity, higher = more binding, comparable within an allelic series) with VENTX [13] and 9.57 upbm affinity estimate (log intensity, higher = more binding, comparable within an allelic series) with VENTX [16].

ACTAAGCG: the binding signal in the assay with VENTX [13] is 10.2 upbm affinity estimate (log intensity, higher = more binding, comparable within an allelic series).

Turning to CATCATCA, the binding signal with VENTX [13] is 10.4 upbm affinity estimate (log intensity, higher = more binding, comparable within an allelic series).

As for CAGGTCCC, the binding signal with HOXA7 [5] was 8.47 upbm affinity estimate (log intensity, higher = more binding, comparable within an allelic series); in the assay with HOXC10 [6] it was 10 upbm affinity estimate (log intensity, higher = more binding, comparable within an allelic series); with HOXC10 [9] it was 10.1 upbm affinity estimate (log intensity, higher = more binding, comparable within an allelic series); with HOXA7 [11], 8.4 upbm affinity estimate (log intensity, higher = more binding, comparable within an allelic series).

As for ATTTAGAC, the binding signal with HOXA7 [5] is 9.49 upbm affinity estimate (log intensity, higher = more binding, comparable within an allelic series).

On to ACGCCATA, for which the binding signal with HOXC9 [1] is 11 upbm affinity estimate (log intensity, higher = more binding, comparable within an allelic series); with HOXC9 [2], 10.9 upbm affinity estimate (log intensity, higher = more binding, comparable within an allelic series); with HOXC9 [3], 11 upbm affinity estimate (log intensity, higher = more binding, comparable within an allelic series); in the assay with HOXC9 [4] it was 10.2 upbm affinity estimate (log intensity, higher = more binding, comparable within an allelic series).

As to CCTCTGGA, the binding signal is 9.66 upbm affinity estimate (log intensity, higher = more binding, comparable within an allelic series) in the assay with HOXC9 [1]; 9.58 upbm affinity estimate (log intensity, higher = more binding, comparable within an allelic series) in the assay with HOXC9 [2]; 9.64 upbm affinity estimate (log intensity, higher = more binding, comparable within an allelic series) with HOXC9 [3]; 9.74 upbm affinity estimate (log intensity, higher = more binding, comparable within an allelic series) with HOXC9 [4].

For the sequence AATTGGAC, the binding signal with VENTX [13] is 10.1 upbm affinity estimate (log intensity, higher = more binding, comparable within an allelic series); with VENTX [16] it was 9.62 upbm affinity estimate (log intensity, higher = more binding, comparable within an allelic series).

For CCAGCCCG, the binding signal with HOXC9 [1] is 9.66 upbm affinity estimate (log intensity, higher = more binding, comparable within an allelic series); with HOXC9 [2], 9.72 upbm affinity estimate (log intensity, higher = more binding, comparable within an allelic series); in the assay with HOXC9 [3], 9.7 upbm affinity estimate (log intensity, higher = more binding, comparable within an allelic series); with HOXC9 [4], 9.67 upbm affinity estimate (log intensity, higher = more binding, comparable within an allelic series).

In the case of CGCGTTTA, the binding signal with VENTX [13] was 10.2 upbm affinity estimate (log intensity, higher = more binding, comparable within an allelic series).

Regarding CCTGCACC, the binding signal is 9.28 upbm affinity estimate (log intensity, higher = more binding, comparable within an allelic series) with HOXC9 [1]; 9.29 upbm affinity estimate (log intensity, higher = more binding, comparable within an allelic series) in the assay with HOXC9 [2]; 9.3 upbm affinity estimate (log intensity, higher = more binding, comparable within an allelic series) with HOXC9 [3]; 9.7 upbm affinity estimate (log intensity, higher = more binding, comparable within an allelic series) in the assay with HOXC9 [4].

Take GCTATAAC: the binding signal is 9.4 upbm affinity estimate (log intensity, higher = more binding, comparable within an allelic series) with HOXA7 [5]; 8.22 upbm affinity estimate (log intensity, higher = more binding, comparable within an allelic series) in the assay with ALX1 [17]; 8.11 upbm affinity estimate (log intensity, higher = more binding, comparable within an allelic series) in the assay with ALX1 [18]; 8.68 upbm affinity estimate (log intensity, higher = more binding, comparable within an allelic series) with HOXA7 [11]; 8.21 upbm affinity estimate (log intensity, higher = more binding, comparable within an allelic series) with ALX1 [19].

For the origin of these results see publication PMC11006913.
